# Source: the supplement of paper PMC13380429
# Structures can show the parent of a compound that is named as a salt. Values without a mark were called inactive.
# Tested on: Vero E6 infected with SARS-CoV-2
# Assay: inhibition of SARS-CoV-2 cytopathic effect; higher = more antiviral protection, active = above 15
# Conditions: 48 h
SMILES,inhibition of SARS-CoV-2 cytopathic effect (1 nM),inhibition of SARS-CoV-2 cytopathic effect (8.33 nM),inhibition of SARS-CoV-2 cytopathic effect (100 nM),inhibition of SARS-CoV-2 cytopathic effect (833.33 nM),inhibition of SARS-CoV-2 cytopathic effect (10000 nM)
Oc1ccc2c3c1O[C@H]1c4oc5ccccc5c4C[C@@]4(O)[C@@H](C2)N(CC2CC2)CC[C@]314 [naltriben],0.92%,-0.89%,0.12%,-0.45%,-2.94%
CNNCc1ccc(C(=O)NC(C)C)cc1 [procarbazine],-1.55%,4.48%,-0.09%,2.14%,0.27%
Cc1cc(O)c(C(C)C)cc1Cl [chlorothymol],0.21%,0.56%,2.72%,0.49%,-5.16%
C[C@@H]1C[C@@H]([C@H](O)CC2CC(=O)NC(=O)C2)C(=O)[C@@H](C)C1 [cycloheximide],2.12%,2.86%,6.34%,27.6% (active),17.4% (active)
O=C1C=CC(=O)C2=C1C1c3ccccc3C2c2ccccc21,1.05%,0.78%,-0.03%,2.43%,5.57%
O=C(O)C1CN(Cc2ccc(-c3nc4cc(Cc5ccccc5F)ccc4s3)c(F)c2)C1,1.34%,1.1%,2.02%,0.03%,1.58%
N[C@H](C(=O)O)c1ccc(O)cc1 [oxfenicine],2.15%,3.82%,2.38%,0.58%,2.3%
C[C@@H]1O[C@@H](O[C@H]2[C@H](Oc3cc(O)c(C(=O)CCc4ccc(O)cc4)c(O)c3)O[C@H](CO)[C@@H](O)[C@@H]2O)[C@H](O)[C@H](O)[C@H]1O [naringin-dihydrochalcone],0.83%,0.35%,0.27%,0.83%,1.4%
COc1cc(NC(=O)c2cccc(-n3cc(NC(=O)Nc4cccc(C)c4)cn3)c2)cc(OC)c1OC,-0.97%,-0.75%,2.66%,0.39%,-0.61%
CCN1C(C)(C)CC(Oc2ccc(C(=O)Nc3ccc(NC(=O)Nc4cc(C(C)(C)C)on4)cc3)nc2)CC1(C)C,-2.79%,-0.55%,-1.48%,-1.05%,-4.86%
Nc1ncnc2c1ncn2[C@@H]1O[C@H](C[C@@H](N)CC[C@H](N)C(=O)O)[C@@H](O)[C@H]1O [sinefungin],-10.5%,-10.2%,-10%,-7.77%,-7.24%
C[C@H](N)Cc1c[nH]cn1 [alpha-methylhistamine-dihydrobromide-(S)-(+)],-0.195%,-0.765%,8.02%,1.26%,2.96%
c1nc(CC2CCNCC2)c[nH]1 [immepip],-1.43%,-3.19%,-3.25%,-0.04%,0.13%
O=[N+]([O-])c1ccccc1S(=O)(=O)NCC1CCC(CNC[C@H]2CCc3ccccc3C2)CC1 (stereo not given in full),0.09%,1.35%,-1.44%,-4.04%,42.4% (active)
C[C@]12CCC(=O)C=C1CC[C@@H]1[C@@H]2C(=O)C[C@]2(C)C(=O)CC[C@@H]12 [adrenosterone],0.47%,-2.37%,0.08%,1.4%,2.11%
OC1(c2ccc(Cl)c(C(F)(F)F)c2)CCN(CCCC(c2ccc(F)cc2)c2ccc(F)cc2)CC1 [penfluridol],-1.2%,2.8%,1.5%,-2.41%,33.9% (active)
CC[C@]12CCCN3CCc4c(n(c5ccccc45)[C@@](O)(C(=O)OC)C1)[C@@H]32 [vincamine],0.28%,2.12%,0.98%,-2.3%,-1.71%
CCN(CC)Cc1ccc(C(=O)N(CCc2ccccc2OC)[C@@H]2CCNC2)cc1,-1.07%,-4.2%,-1.66%,-1.07%,-1.55%
